From PubChem BioAssay
CHRM1 antagonist: human CHRM1 antagonism. P11229. inhibition, % at 3 µM. CHO-K1 hM1, Fluo-8 calcium fluorescence, ACh EC80 antagonist. 360,000 tested, 1.3% active;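 active = percent inhibition above its own plate's cutoff, namely the mean of that plate's compound wells plus 3 SD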;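 also: peak over basal fluorescence ratio during 140 s after agonist addition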
Target sequence (P11229 whole entry, looked up): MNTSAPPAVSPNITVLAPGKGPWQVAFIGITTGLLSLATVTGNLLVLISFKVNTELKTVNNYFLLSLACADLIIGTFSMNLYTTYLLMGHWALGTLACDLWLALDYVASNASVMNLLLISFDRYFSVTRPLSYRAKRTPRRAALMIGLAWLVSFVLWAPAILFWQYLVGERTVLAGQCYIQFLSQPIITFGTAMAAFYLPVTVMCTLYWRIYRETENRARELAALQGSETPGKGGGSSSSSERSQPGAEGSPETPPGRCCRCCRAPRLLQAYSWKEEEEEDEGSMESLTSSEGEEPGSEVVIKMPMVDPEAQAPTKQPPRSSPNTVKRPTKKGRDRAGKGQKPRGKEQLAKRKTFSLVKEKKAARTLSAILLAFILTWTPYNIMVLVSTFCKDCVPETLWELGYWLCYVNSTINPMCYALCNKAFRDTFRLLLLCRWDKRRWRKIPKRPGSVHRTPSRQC
M1 PAM parental: counter-screen for M1 PAMs: effect in parental CHO-K1 cells; 360,000 tested, 0.02% active; activation, % at 3 µM; ATP EC20, Fluo-8 calcium fluorescence; 0% at ATP EC20, 100% at ATP max; AID 602247;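 active = activation above the run cutoff, the mean activation of all test compounds plus 3 SD, cut at about 40% in these data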;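 also: peak over basal fluorescence ratio in a 140 s read after ATP addition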
CHRM1 PAM: positive allosteric modulators of human M1 muscarinic receptor; CHO-K1 hM1, Fluo-8 calcium fluorescence, ACh EC20; 0% = ACh EC20, 100% = maximal ACh; activation, % at 3 µM; 360,000 tested, 0.088% active; AID 588819; in the data active = activation above about 19%, passing the limit was not always enough
CHO-K1 Ca antag: M1 antagonist counterscreen hit in parental CHO-K1 cells; inhibition, % at 3 µM; ATP-induced calcium, Fluo-8 fluorescence; AID 602250; 360,000 tested, 0.6% active;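 active = inhibition above a per-plate cutoff, the plate's mean sample inhibition plus 3 SD, cut at about 24% in these data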
M1 ag parental: M1 agonist counterscreen hit in parental CHO-K1 cells | activation, % at 3 µM | 360,000 tested, 0.48% active | Fluo-8 calcium fluorescence; scaled to maximal ATP response, vehicle zero | AID 602248; in the data active = activation above about 15%;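 also: untransfected CHO-K1 host cells lacking M1 receptor as counterscreen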
M1 ag: activates human CHRM1 receptor; AID 588814; P11229; 360,000 tested, 0.33% active; CHO-K1 hM1, Fluo-8 calcium fluorescence, agonist mode; 0% DMSO, 100% acetylcholine EC100; activation, % at 3 µM;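 active = activation above the run's mean compound activation plus 3 SD, cut at about 16% in these data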;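 also: peak over basal fluorescence ratio within a 140 s kinetic read after compound addition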
A number is an active result; 0 = inactive; - = not tested or not shown. Sampled rows, rich in hits. Any-hit rate of the full collection: about 2.4%.

SMILES	CHRM1 antagonist	M1 PAM parental	CHRM1 PAM	CHO-K1 Ca antag	M1 ag parental	M1 ag
CCSc1nnc(NC(=O)CCn2c(=O)oc3ccccc32)s1	0	0	0	0	0	0
O=C1Nc2c(Cl)cc(Cl)cc2C1=O	0	0	0	0	0	16
Cc1nn(Cc2ccc(Cl)c(Cl)c2)c(C)c1NC(=O)c1noc2c1CCCCC2	0	0	27	0	0	0
C=CCn1c(N)cc(=O)nc1SC(CC)C(=O)Nc1ccc(C(C)=O)cc1 (configuration not stated)	0	0	0	0	0	0
Fc1ccc(Cn2cc(C(=S)N3CCOCC3)c3ccccc32)cc1	0	0	0	0	22.5	0
CC1CCCC(C)N1C(=O)COc1ccc(C(=O)Nc2ccccc2N2CCOCC2)cc1 (configuration not stated)	34.2	0	0	0	0	0
COc1ccc(NS(=O)(=O)c2ccc(N3CCCCC3)c(NC(=O)C(C)NC(N)=O)c2)cc1 (configuration not stated)	0	0	0	0	0	0
CCN(CC)c1ccc(C(=O)OCC(=O)NC2CCCCC2C)cc1 (configuration not stated)	0	0	0	0	0	0
CCOC(=O)C1CCCN(C(=O)Nc2c(-c3ccccc3)noc2C)C1 (configuration not stated)	0	0	0	0	0	30.7
COc1ccc2cc(C(N)=O)c(=Nc3ccccc3)oc2c1	0	0	0	0	0	0
CN(C)C(CNC(=O)c1ccc(NC(=O)c2cccs2)cc1)c1ccccc1 (configuration not stated)	0	0	0	0	0	0
COc1cccc(NC(=S)NC2CC(C)(C)NC(C)(C)C2)c1	0	0	0	26	0	0
O=C(O)c1ccc(/C=N/NC(=O)c2ccc(CN3c4cccc5cccc(c45)S3(=O)=O)cc2)cc1	0	0	0	0	0	0
CCc1cccc(NC(=O)C2CCN(c3ncnc4sc(C)c(C)c34)CC2)c1	0	0	0	0	0	0
Cc1ccc(OCC(=O)Nc2ccc3c(c2)OC(F)(F)O3)c([N+](=O)[O-])n1	49	0	0	0	0	0
Cc1c(C(=O)NCc2ccc3c(c2)OCCO3)sc(=O)n1Cc1ccc2c(c1)OCO2	0	0	0	0	0	0
COc1ccc(CN(C)C(=O)CNC(=O)c2ccc3ccccc3c2)c(OC)c1	0	0	0	0	0	0
Cc1cnc(C(=O)OCC(=O)N2c3ccccc3NC(=O)C2(C)C)cn1	0	0	0	0	0	0
COC(=O)CCC(=O)OC	0	0	0	0	0	0
c1ccc(OCc2nn3c(-c4ccco4)nnc3s2)cc1	0	0	0	0	0	0
COc1ccc(-c2ccc(C(=O)N3CCOCC3)c3occc23)c(C)c1	0	0	0	0	0	0
O=C(Cn1ccc([N+](=O)[O-])n1)NCc1nc2ccccc2[nH]1	0	0	0	0	16.9	0
CCN1CCN(C(=O)c2cc3cc(F)ccc3[nH]2)CC1	0	0	0	34	0	0
CCOC(=O)c1c(C)[nH]c(C(=O)COC(=O)C2CC2)c1C	30.9	0	0	0	0	0
COc1cc(OC)cc(C(=O)Nc2cccc3cccnc23)c1	0	0	0	0	0	0
SMILES	CHRM1 antagonist	M1 PAM parental	CHRM1 PAM	CHO-K1 Ca antag	M1 ag parental	M1 ag
CC[C@]12c3[nH]c4cc(-c5ccco5)ccc4c3CCN1C(=O)[C@@H](CC(=O)NCCCN(C)C)C[C@@H]2C(=O)N1CCN(C(=O)C2CC2)CC1	21	0	0	0	0	0
CCOC(=O)C1CCCN(C(=O)c2ccc(CS(=O)(=O)c3ccc(C)cc3)o2)C1 (configuration not stated)	0	0	0	0	0	56
COc1ccc(-c2ccc(C(=O)N3CCN(C)CC3)c3occc23)c(C)c1	0	0	0	32	0	0
COc1ccc(OCCn2cc(/C(N)=N/O)c3ccccc32)cc1	0	0	0	0	0	0
COc1ccc(C[C@@H]2CN3C(=NC[C@@H]3C)N2CCNC(=O)c2ccc(C)c(Br)c2)cc1	40	0	0	0	0	0
O=C(Cn1nc(C(=O)O)c2ccccc2c1=O)Nc1cccc(S(=O)(=O)N2CCOCC2)c1	0	0	0	0	0	0
Cc1nn(CCO)c2nc(-c3cccs3)cc(C(F)(F)F)c12	0	0	0	24	0	0
